The source of these data is the supplement of paper PMC3334620.

In all, about 33,000 sequences were measured (“E-score (-0.5 to 0.5)”: median about -0.032, highest 2% from about 0.36 on). The sample as a whole holds a higher share of the highest values than the screen did.

The assay deals with T1, Sko1 (UniProt Q02100).
T1 sequence: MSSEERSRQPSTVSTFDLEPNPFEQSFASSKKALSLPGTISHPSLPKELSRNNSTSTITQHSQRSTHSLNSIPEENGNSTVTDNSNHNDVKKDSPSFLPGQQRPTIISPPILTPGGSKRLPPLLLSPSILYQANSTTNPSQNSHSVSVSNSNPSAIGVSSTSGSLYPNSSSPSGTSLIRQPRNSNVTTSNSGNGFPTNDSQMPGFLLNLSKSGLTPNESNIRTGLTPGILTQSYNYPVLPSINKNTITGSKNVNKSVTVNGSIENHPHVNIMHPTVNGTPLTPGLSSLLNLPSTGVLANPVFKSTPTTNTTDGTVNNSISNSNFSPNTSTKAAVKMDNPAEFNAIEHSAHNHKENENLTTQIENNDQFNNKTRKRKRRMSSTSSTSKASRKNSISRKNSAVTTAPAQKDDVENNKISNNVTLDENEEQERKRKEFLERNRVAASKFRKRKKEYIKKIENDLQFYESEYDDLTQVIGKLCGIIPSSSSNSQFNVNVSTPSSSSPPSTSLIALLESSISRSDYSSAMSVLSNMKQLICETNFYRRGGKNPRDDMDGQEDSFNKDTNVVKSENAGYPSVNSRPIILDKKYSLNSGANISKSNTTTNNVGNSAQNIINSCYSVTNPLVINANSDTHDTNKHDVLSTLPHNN
Description: PBM E-score (8-mer binding enrichment) (E-score (-0.5 to 0.5)); higher = stronger / more preferred TF binding. The conditions noted are these: protein concentration: 200 nM; construct: GST-full length. The method, then: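 Universal 'all 10-mer' protein binding microarrays (Agilent AMADID 015681) probed with GST-tagged S. cerevisiae TFs (full-length or DBD) made by in vitro transcription/translation (PURExpress), about 100-200 nM. Bound TF was detected with fluorescent anti-GST. Each ungapped 8-mer (which stands for itself and its reverse complement) is scored by the PBM enrichment score (E-score), a modified Wilcoxon-Mann-Whitney statistic from -0.5 to +0.5, computed with the Universal PBM Analysis Suite. Scale: above 0.35 generally sequence-specific binding.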
Turning to CTCTTTCA, the “PBM E-score” value is -0.0826.
Consider TATCGTGA, for which the “PBM E-score” value was 0.168.
With ACTGAAGA, the “PBM E-score” value is 0.0507.
As for ACCGGCCT, the “PBM E-score” value is -0.0244.
Turning to ACGTCCAC, the “PBM E-score” value is 0.314.
As to GATGACCC, the “PBM E-score” value is -0.0957.
Turning to AGGTGACA, the “PBM E-score” value is 0.118.
Consider AGATTACC, for which the “PBM E-score” value is 0.108.
In the case of CACACGCC, the “PBM E-score” value was 0.0149.
The value for GATAGAGA was -0.084.
On to AGTCGTAA, for which the “PBM E-score” value is 0.231.
The value for AAACACGT was 0.413.
With ACTCGTCT, the “PBM E-score” value was -0.0567.
The value for AATTGTGA was 0.233; that for AAGAGCAT was 0.0596; that for GAGAGCCA was -0.118.
As to AAGTACCG, the “PBM E-score” value is -0.032.
The value for AGTCATCC was -0.0488.
Next, CGTACGTC: 0.45.
For TCCCGTAA, the “PBM E-score” value was 0.11.
For CACGTATC, the “PBM E-score” value was determined as 0.393.
As for TATTACCA, the “PBM E-score” value amounted to 0.227.
In the case of CTTCTCTA, the “PBM E-score” value was -0.284.
As for AACCGCTT, the “PBM E-score” value was -0.113.
The value for ACACGTGG was 0.356; that for CATACCCA was 0.108.
In the case of AACGTTTC, the “PBM E-score” value was 0.199.
Consider AAACCGAG, for which the “PBM E-score” value stood at -0.175.
Turning to AGGGCGAC, the “PBM E-score” value is -0.2.
For GTACATCA, the “PBM E-score” value was 0.366.
Take ACGTCAGG: the “PBM E-score” value was determined as 0.457.
Take GTATGCAA: the “PBM E-score” value came to 0.177.
As to CCTCACTC, the “PBM E-score” value turned out to be -0.0833.
ACGGTCGG: the “PBM E-score” value was -0.28.
For AGATGGTC, the “PBM E-score” value worked out at -0.139.
ACGTACCA: the “PBM E-score” value amounted to 0.444.
Turning to GCGTATTA, the “PBM E-score” value is 0.333.
For CACCTTTC, the “PBM E-score” value is -0.223.
Take ATAAGACG: the “PBM E-score” value is 0.115.
As for ACCTGCGC, the “PBM E-score” value is -0.192.
Regarding CATGACCG, the “PBM E-score” value is 0.0181.
AATGAGCG: the “PBM E-score” value is 0.0936.
AGACGTAT: the “PBM E-score” value turned out to be 0.441.
ACCGTAAT: the “PBM E-score” value is 0.201.
For AGGCCTGC, the “PBM E-score” value came to -0.301.
On to GTCATGAC, for which the “PBM E-score” value was 0.392.
Consider CGTATACC, for which the “PBM E-score” value was 0.132.
Next, GTGACGAA: 0.446; GAAACGGA: 0.15; ATTACGCC: 0.338.
Turning to CCCCAGCA, the “PBM E-score” value was -0.157.
In the case of AGCTATAT, the “PBM E-score” value was 0.172.
TAATGACA: the “PBM E-score” value worked out at 0.364.
The value for CCGTAATA was 0.288.
With AGCGTTAT, the “PBM E-score” value is 0.0494.
Consider CAACCCAC, for which the “PBM E-score” value is 0.011.
For the sequence AGAGTCAT, the “PBM E-score” value was -0.0362.
For the sequence ACCATTAG, the “PBM E-score” value stood at 0.0481.
As to CAGTTCAG, the “PBM E-score” value was -0.112.
With ACGTCGAC, the “PBM E-score” value amounted to 0.385.
On to TGATAGAA, for which the “PBM E-score” value stood at 0.0834.
For ATGGCGTG, the “PBM E-score” value was found to be 0.336.
As to AGGACGAC, the “PBM E-score” value was determined as -0.114.
With AAGTCACA, the “PBM E-score” value was 0.0509.
ATGATGCA: the “PBM E-score” value came out at 0.376.
On to GCGCAACA, for which the “PBM E-score” value came out at 0.175.
Regarding CATTACCC, the “PBM E-score” value was -0.0584.
In the case of GCGTCAGC, the “PBM E-score” value amounted to 0.209.
As to AGACTACA, the “PBM E-score” value is -0.158.
On to CAATTACA, for which the “PBM E-score” value was 0.167.
On to CCAATGAC, for which the “PBM E-score” value came out at 0.253.
As to CATGACTC, the “PBM E-score” value is -0.0516.
Regarding CGTATATA, the “PBM E-score” value was found to be 0.418.
Next, GGACGTAC: 0.275; GCGTGGTA: -0.0393.
In the case of CGCAGATA, the “PBM E-score” value is -0.00801.
Take ACACGTAT: the “PBM E-score” value worked out at 0.463.
Next, ACTCGTAA: 0.345; GCCGTCGC: -0.133.
As for GTGCGCAA, the “PBM E-score” value was found to be 0.114.
Next, CCTGGTAA: -0.124; AACACGTC: 0.401; GTTTTGTA: 0.262.
As to CGTGAATC, the “PBM E-score” value stood at 0.13.
Consider GAACGACC, for which the “PBM E-score” value turned out to be -0.306.
In the case of ATTGTTAC, the “PBM E-score” value turned out to be 0.362.
As for ATCAGGTG, the “PBM E-score” value was -0.0909.
Next, GCGTATGA: 0.337; TAATGCAA: 0.0655.
Regarding ACGAGCAG, the “PBM E-score” value amounted to -0.0309.
As to ATGCGTAA, the “PBM E-score” value worked out at 0.437.
With ATACGACA, the “PBM E-score” value amounted to 0.363.
The value for TGGCGGAA was -0.102; that for ACGTCTGA was 0.339; that for ACTTAGTC was -0.15.
Next, ATTACTCG: 0.204; GACGTAAC: 0.467; ACCACGTG: 0.362.
Next, CACGCACG: 0.204; CACACCCC: -0.208.
As for AGTCATGC, the “PBM E-score” value is -0.0777.
GTAACTGA: the “PBM E-score” value was 0.126.
As for AAGTGATC, the “PBM E-score” value was 0.112.
For ACGGTTTG, the “PBM E-score” value was -0.104.
Take AGTCAACG: the “PBM E-score” value is 0.0691.
As to CCGTGTAG, the “PBM E-score” value was determined as -0.181.
In the case of GACGTCGA, the “PBM E-score” value came to 0.364.
As for CGCACTGA, the “PBM E-score” value was 0.0222.
In the case of AGTCACTA, the “PBM E-score” value is 0.0867.
Take ACGCAACC: the “PBM E-score” value amounted to 0.379.
Next, GCTCAAAC: -0.0717.
